# This is part of a sample that, as a whole, favours compounds with a hit. Of some 83,000 tested, about 20% had one in any assay.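 Activity criterion: percent growth below 10, measured after cells in 96-well plates were exposed to a single compound concentration for 48 hours.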 A number with no mark means an inactive call. Active and inactive are the calls of the source.
# Columns and labels:
# Experiment in all cases: NCI-60 one-dose screen, 48 h (100 = growth as untreated, 0 = no growth, -100 = all killed)
# Conditions in all cases: 10 µM unless noted
# NCI-H23 lung = tested on: NCI-H23 lung
# NCI-H226 lung = tested on: NCI-H226 lung
# NCI-H322M lung = tested on: NCI-H322M lung
# HOP-62 NSCLC = tested on: HOP-62 NSCLC
# NCI-H460 lung = tested on: NCI-H460 lung
# NCI-H522 lung = tested on: NCI-H522 lung
# A549/ATCC NSCLC = tested on: A549/ATCC NSCLC
# 786-0 renal = tested on: 786-0 renal
# COLO 205 colon = tested on: COLO 205 colon
# DU-145 prostate = tested on: DU-145 prostate
# MALME-3M melanoma = tested on: MALME-3M melanoma
# MDA-MB-231 breast = tested on: MDA-MB-231 breast
# RXF 393 renal = tested on: RXF 393 renal
# SF-268 CNS = tested on: SF-268 CNS
# SF-295 CNS = tested on: SF-295 CNS
# SF-539 CNS = tested on: SF-539 CNS
# UACC-257 melanoma = tested on: UACC-257 melanoma
# M14 melanoma = tested on: M14 melanoma
SMILES,growth (NCI-H23 lung),growth (NCI-H226 lung),growth (NCI-H322M lung),growth (HOP-62 NSCLC),growth (NCI-H460 lung),growth (NCI-H522 lung),growth (A549/ATCC NSCLC),growth (786-0 renal),growth (COLO 205 colon),growth (DU-145 prostate),growth (MALME-3M melanoma),growth (MDA-MB-231 breast),growth (RXF 393 renal),growth (SF-268 CNS),growth (SF-295 CNS),growth (SF-539 CNS),growth (UACC-257 melanoma),growth (M14 melanoma)
COc1cccc(-c2nc3sccn3c2-c2ccnc(NCCN3CCCN(C)S3(=O)=O)n2)c1,104%,78.9%,91.4%,111%,69.5%,95.9%,91.7%,73.3%,45.8%,74.2%,39.6%,84.9%,74.6%,103%,96.8%,92.5%,84.7%,29.2%
CC[C@]1(O)C[C@H]2CN(CCc3c([nH]c4ccccc34)C(C(=O)OC)(c3cc4c(cc3OC)N(C)[C@H]3[C@@](O)(C(=O)OC)[C@H](OC(C)=O)[C@]5(CC)[C@@H]6C[C@@H]6CN6CC[C@]43[C@@H]65)C2)C1 (stereo partly specified),19.8%,-25.3% (active),53.8%,24.6%,10.7%,-9.66% (active),19.8%,-8.75% (active),-73.3% (active),12.1%,20.5%,-12% (active),35%,-4.98% (active),-15.1% (active),-22% (active),68.2%,-72% (active)
N#CCCn1cnc2c(N)ncnc21,101%,95.9%,123%,94.6%,108%,97.7%,99.9%,96.7%,120%,108%,125%,94.2%,120%,110%,102%,97.8%,102%,102%
CCOC(=O)c1cnc(SCC)nc1SC#N,94.6%,142%,103%,121%,115%,31.8%,101%,101%,82.1%,103%,97.7%,98.2%,173%,103%,106%,89.2%,92.6%,84.7%
CC(C)(C)c1nn(-c2ccccc2)c2c1C(=O)CSC(c1ccccc1Cl)N2 (stereo unspecified),38.3%,36.4%,35.1%,27.6%,22.4%,11.7%,39.8%,25.7%,2.17% (active),26.7%,53.5%,66%,-10.4% (active),50.4%,-13.4% (active),15.7%,77.4%,11.2%
c1ccc2c(N=NSc3ncnc4nc[nH]c34)c3ccccc3nc2c1,-8.68% (active),-23% (active),8.38% (active),-49.9% (active),2.58% (active),-74.9% (active),-24.4% (active),-5.12% (active),-95.3% (active),8.43% (active),-17.9% (active),5.25% (active),-20.8% (active),3.15% (active),20.1%,5.02% (active),-13.9% (active),-25.4% (active)
CCOC(=O)c1ccc2c(c1)[n+](=O)c(C(=O)c1ccc3ccccc3c1)c(C(F)(F)F)n2[O-],-88.4% (active),-93.7% (active),67.2%,-93.8% (active),-100% (active),-80.1% (active),-26.4% (active),-100% (active),-100% (active),-100% (active),-69.1% (active),-99.4% (active),-71.2% (active),-88.8% (active),-84.8% (active),-100% (active),-71.7% (active),-100% (active)
COc1cc(-c2nc(-c3ccc(-c4nc5ccc(F)cc5[nH]4)cc3)no2)cc(OC)c1OC,30.4%,29.2%,90.7%,26.5%,43.2%,18.2%,42.8%,46.4%,60.4%,68.5%,46%,9.59% (active),-3.77% (active),35.8%,22.5%,33.9%,80.1%,
Nc1ccc(C2=NNC(=O)Cc3cc4c(cc32)OCCO4)cc1Cl,20.9%,68.5%,61.1%,46%,10.6%,11%,40.3%,54.3%,26.9%,67.5%,40.9%,61.4%,49.9%,59.7%,15.9%,49.4%,72.7%,16.8%

# From PubChem BioAssay (NCI)
